Assay results: article PMC10726135, “HNF4α isoforms regulate the circadian balance between carbohydrate and lipid metabolism in the liver”
In all, about 18,000 sequences were measured (“log2 normalized intensity”: median about 0.39, highest 2% from about 6.6 on). This excerpt belongs to a sample that is enriched for the highest values.

Biological target: T1, HNF4alpha2 (COS-7 nuclear extract) (Homo sapiens, UniProt P41235 1-474)
T1 sequence: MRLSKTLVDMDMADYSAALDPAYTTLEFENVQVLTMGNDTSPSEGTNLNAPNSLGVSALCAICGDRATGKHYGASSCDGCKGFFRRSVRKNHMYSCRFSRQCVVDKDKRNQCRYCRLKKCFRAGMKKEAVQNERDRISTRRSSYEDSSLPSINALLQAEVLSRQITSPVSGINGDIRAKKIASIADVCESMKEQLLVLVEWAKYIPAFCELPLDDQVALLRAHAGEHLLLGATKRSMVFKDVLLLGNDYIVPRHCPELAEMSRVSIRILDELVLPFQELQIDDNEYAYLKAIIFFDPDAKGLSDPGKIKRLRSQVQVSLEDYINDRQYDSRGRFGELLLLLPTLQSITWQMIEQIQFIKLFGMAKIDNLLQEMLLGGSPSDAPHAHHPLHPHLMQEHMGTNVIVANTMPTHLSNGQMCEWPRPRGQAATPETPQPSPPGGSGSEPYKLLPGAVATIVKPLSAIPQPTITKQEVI
Experiment: protein-binding microarray; COS-7 nuclear extract on double-stranded Agilent 4x180k PBM; binding buffer, salt, pH and temperature not given in the material; high values mean tight binding
Details: chain copies: 2; label: 3' end of strand 1 on the slide; dsDNA, one strand shown
Summary of the method: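 Nuclear extracts came from COS-7 cells transiently transfected by CaPO4 with a human HNF4α isoform expression vector. They were applied to a custom Agilent SurePrint G3 4x180k array of ~60-nt oligonucleotides, made double-stranded, with ~44,000 test sequences spotted in quadruplicate. Bound HNF4α was imaged at 2-µm resolution on an Agilent G2565CA scanner. Binding signal was taken as background-corrected, normalized gProcessedSignal from Agilent software.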

| Sequence | binding signal [log2 normalized intensity] |
| --- | --- |
| CAAGAATACGGATTCTTAAGGGCAAAGGTTGCCTAGGGAGATTAGAGTATCGGTCGA | 5.88 |
| TGCCATTCTTCCAGTTGTGTGCACAAGAGGGCCTAGGGAGATTAGAGTATCGGTCGA | 1.7 |
| CACTGGGGTCATGGAGCTGGAGGGCAAAGGGCCTAGGGAGATTAGAGTATCGGTCGA | 3.25 |
| ACCTGGAACTGAAAGAGACCTTTGACATCAGCCTAGGGAGATTAGAGTATCGGTCGA | 4.5 |
| AGGTCAAAGTGCAACTACAAGGAGCAGCCTGCCTAGGGAGATTAGAGTATCGGTCGA | 3.48 |
| AGTGGTTTAAAAACTTATCTTGTGACCTTTGCCTAGGGAGATTAGAGTATCGGTCGA | 6.81 |
| AAGGTTGGTCTTAGGACCACATGAGTAAACGCCTAGGGAGATTAGAGTATCGGTCGA | -0.756 |
| GCAGAGGCTGCAGAGGTTTCGCAAGGACGTGCCTAGGGAGATTAGAGTATCGGTCGA | -0.792 |
| TGGGCTCCTGCCTTGGAGAAGTGAACTTTGGCCTAGGGAGATTAGAGTATCGGTCGA | 4.34 |
| AGAGCACATTCTTCCATATAACCCTTGAACGCCTAGGGAGATTAGAGTATCGGTCGA | 3.6 |
| AAGAGCCAAAATGTGTTAGGCAAGCAAACTGCCTAGGGAGATTAGAGTATCGGTCGA | -0.953 |
| ACCTTTGTCCTCATTGAGCCCTCCCCTTGTGCCTAGGGAGATTAGAGTATCGGTCGA | 4.33 |
| GACCAGGTTGTGAGGGAGGGCACAGGCAACGCCTAGGGAGATTAGAGTATCGGTCGA | -0.298 |
| ATGCCCCTCCCAGGGACACATGCCCCTTCCGCCTAGGGAGATTAGAGTATCGGTCGA | 5.44 |
| GCAGTTCCTGATCTTTGACCTGGAGCATGAGCCTAGGGAGATTAGAGTATCGGTCGA | 4.61 |
| ATGACCTCTTTTAGTAACTGACTTTAACTTGCCTAGGGAGATTAGAGTATCGGTCGA | 1.5 |
| AGGGATTCCTGAAGATCGCAGACTTTGGACGCCTAGGGAGATTAGAGTATCGGTCGA | 5.66 |
| ATCCAGTAGAGGGCATAGCAGATAAGCATTGCCTAGGGAGATTAGAGTATCGGTCGA | -0.984 |
| GTCACCCTCCCCGCCACCCCCCAGAGGGCCGCCTAGGGAGATTAGAGTATCGGTCGA | 6.08 |
| CTTCGTCCTGAGCAGTCCCTTCCCCCCTCCGCCTAGGGAGATTAGAGTATCGGTCGA | 5.36 |
| ACACAATATTATGTTTTGTTATCTGTGCCAGCCTAGGGAGATTAGAGTATCGGTCGA | 1.17 |
| TCCTTTGGATCATGTGTCTGAGCAAGTTTCGCCTAGGGAGATTAGAGTATCGGTCGA | 2.08 |
| GTCTGCCTGACTCCAGAGTCCAAACTGGGAGCCTAGGGAGATTAGAGTATCGGTCGA | 2.17 |

| Sequence | binding signal [log2 normalized intensity] |
| --- | --- |
| CAGTTTGACCTTTGCATTCTTACCCAAGCCGCCTAGGGAGATTAGAGTATCGGTCGA | 4.4 |
| CAGTAACTGTCATGGATGACCTCTTTTAGTGCCTAGGGAGATTAGAGTATCGGTCGA | 3.08 |
| TTCTGTCCTCTCAAAGTCCACCCGGCCAGCGCCTAGGGAGATTAGAGTATCGGTCGA | 4.04 |
| AAGTGTGGTCAAGGGTCAGTTTCTGAGAGTGCCTAGGGAGATTAGAGTATCGGTCGA | 3.65 |
| GGGAGGAGGGCAACCTTTGAACTGGGTCTTGCCTAGGGAGATTAGAGTATCGGTCGA | 4.09 |
| CACATTGCAGTATGCCCCCCCACCCCACACGCCTAGGGAGATTAGAGTATCGGTCGA | 6.96 |
| GTTGGACTTTGGACCTTTGTGTGTGTGTGTGCCTAGGGAGATTAGAGTATCGGTCGA | 7.93 |
| TGCCTGCAGGAGAGAGCAAAGTCCACGCATGCCTAGGGAGATTAGAGTATCGGTCGA | 6.29 |
| CTGATCAAAGGTCATTGGTATTGATAGCGCGCCTAGGGAGATTAGAGTATCGGTCGA | 4.8 |
| TCTGTATGTCTAAGGTTTCTCAGCCCCATCGCCTAGGGAGATTAGAGTATCGGTCGA | 4.27 |
| AGCAATGTTTCTTGTCCAGGGACTTTGAACGCCTAGGGAGATTAGAGTATCGGTCGA | 5.74 |
| GGTCAGAAAAAGCTGACGCCCCACCCCCTCGCCTAGGGAGATTAGAGTATCGGTCGA | 5.94 |
| CCTGAGGTGTGAGAGGGCAAAGGTCACAGCGCCTAGGGAGATTAGAGTATCGGTCGA | 8.02 |
| GAGACAGCTCCACAGCTGGACTTTGGCTGCGCCTAGGGAGATTAGAGTATCGGTCGA | 5.41 |
| CTGACCTCTTTTGGATTTTTCCATATCTGTGCCTAGGGAGATTAGAGTATCGGTCGA | 1.74 |
| CTAGGCAATCCCATGACCTTTGTACTAATGGCCTAGGGAGATTAGAGTATCGGTCGA | 7.57 |
| CTCCTGACCTTTGGACTTGATAGAGTTTAAGCCTAGGGAGATTAGAGTATCGGTCGA | 7.57 |
| GCAGTGAGGGTGGGTTCAAAGGTCAGAAAAGCCTAGGGAGATTAGAGTATCGGTCGA | 7.95 |
| GGAAAGAACAGGTCAAAGGTCAGTTTCTTTGCCTAGGGAGATTAGAGTATCGGTCGA | 7.28 |
| CATGTGGTCCTAAGACTAACCTTTGACCATGCCTAGGGAGATTAGAGTATCGGTCGA | 7.89 |
| CTGAAGAATTTGGACTTTGCACTAAAAGCCGCCTAGGGAGATTAGAGTATCGGTCGA | 6.95 |
| GAACAGGTCAAAGGTCAGTTTCTTTAAGACGCCTAGGGAGATTAGAGTATCGGTCGA | 7.04 |
